Screening data as filed in PubChem BioAssay.
Hits are enriched below; roughly 11% of the tested compounds scored in any of these assays.
3T3 cytotox: cytotoxic compounds in NIH 3T3 cells. Potency, µM (titrated, usually from 96.7 µM), for the others: at the highest dose activity change, negative = cytotoxicity, hits mostly inhibitors. 94,000 compounds, 4.3% hits. NIH 3T3 viability, CellTiter-Glo ATP luminescence, 48-72 h; note: nearly all actives have a fitted effect of over 55% in size
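Cells were seeded at 400 per well, treated with pin-transferred compound, and kept 48 or 72 hr at 37 °C before CellTiter-Glo addition and luminescence imaging of cellular ATP.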
HEK293 tox: kills HEK 293 cells. Potency, µM (titrated, usually from 115 µM), for inactives: at the top dose activity change, negative = cytotoxicity, most hits filed as inhibitors. AID 1345083. 94,000 compounds, 6.6% hits. HEK 293 viability, ATP luminescence (CellTiter-Glo), 48-72 h; note: nearly all actives have a fitted effect of over 60% in size
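250 HEK 293 cells/well; compound by pintool; incubated 48 or 72 hr at 37 degree Celsius; CellTiter-Glo added, 10 min RT, luminescence imaged.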
FLuc inh: inhibitors of firefly (Photinus pyralis) luciferase; AID 1347043; 76,000 compounds, 2.5% hits; purified P. pyralis luciferase, luminescence, biochemical; Potency, µM (highest dose often 115 µM), actives largely listed as inhibitors; P08659; note: nearly all actives have a fitted effect of over 65% in size
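FLuc 10nM, D-luciferin 10uM, ATP 10uM, Mg acetate 10mM, Tris acetate pH 7.5, Tween/BSA; cpd qHTS; enzyme added last; CCD luminescence.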
NPR1 antag: human Npr1 receptor antagonism; 76,000 compounds, 1.6% hits; AID 1347048; P16066; Potency, µM (titrated, usually from 46.3 µM), for the others: at the highest dose activity change, negative = inhibition, most hits filed as inhibitors; HEK293 hNpr1 GloSensor cGMP, ANP-stimulated luminescence; calls by dose curve; note: nearly all actives have a fitted effect of over 60% in size
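Compound pre-incubated 30 min at room temperature on GloSensor-loaded HEK293 cells stably carrying hNpr1 and the pGS-40F cGMP biosensor. Stimulation uses hNppA at 0.1 nM final; luminescence is taken at baseline and 20 min post-agonist.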
* marks the source's active call; other numbers are inactive results; i = inactive; ? = inconclusive; / = not tested or not shown; ! = a repeat was not active; [ ] = remark or other dose. Unless noted, calls come from the whole dose curve; as a rule, active = well fitted curve in the direction sought with a large enough effect; inconclusive = small, poorly fitted or top-dose-only effect, or another doubt; inactive = no such curve, though single readings can be large; an effect the other way counts as inactive or inconclusive. % is set by controls: 0 for no effect and ±100 for the full control effect; potency is the fitted concentration of half-maximal effect.

SMILES | 3T3 cytotox | HEK293 tox | FLuc inh | NPR1 antag
Cn1ccc2c(C(=O)NCC3CCC(=O)N3)nc(-c3ccccc3)cc21 (centres undefined) | 50.1µM* | -24.2%[172 µM] | i | -1.9%[70.6 µM]
O=C(Nc1cccc(C(F)(F)F)c1)N[C@H]1CO[C@H]2[C@@H]1OC[C@@H]2Nc1nccc(C2CCCC2)n1 | 79.4µM* | ? | i | -6.2%
O=C(Nc1cnc(-c2ccccc2)nc1)c1ccco1 | -3.5% | -4.8% | 11.2µM* | -13.1%
CC(=O)Nc1cccc(-c2nccc3c(=O)cc(-c4ccncc4)oc23)c1 | ? | i | i | 2.7%[70.6 µM]
Cc1ccc(C2NC(=O)N(CC(=O)Nc3ccc4c(c3)OCCO4)C3=C2C(=O)OC3)cc1 (centres undefined) | -17.6% | ? | i | -9.3%
Cc1ccc(-c2c(C(=O)NCc3ccccc3F)nc3sccn23)cc1 | -10.3% | -5.3% | / | /
CC(C)(O)C#Cc1ccc(CN2CCC(CO)(CCCc3ccccc3)CC2)s1 | ? | ? | i | -26.4%
O=C(c1ccccn1)N1CCN(Cc2ccccc2-c2ccccc2F)CC1 | -26.9% | -27.6% | / | /
COc1ccccc1-c1ccc(CN2CCCCC2C(=O)NCC2CC2)cc1 (centres undefined) | ? | 44.7µM*! | / | /
O=C(Nc1cccc(C(F)(F)F)c1)c1nc2c(o1)CCN(Cc1nccs1)CC2 | ? | ? | 15.8µM* | 35.5µM*
COC(=O)CNC(=O)c1cc(-c2ccccc2OC)c2cccn2n1 | 3.0% | -24.1% | / | /
Cc1ccsc1C(=O)Nc1ccc(-c2nnc3n2CCCC3)cc1 | ? | -26.9% | 35.5µM* | 1.5%
COc1ccc(N2Cc3c(NCC4CCCCCC4)ncnc3N(C)CC2=O)cc1 | ? | 79.4µM* | i | -2.0%
CC(C)Cn1c(=O)c(C(=O)NCC(F)(F)F)nc2cccnc21 | -3.1% | 4.7% | / | /
COc1cccc(C(=O)NC2CCCN(Cc3cccc(-c4ccc(C)c(Cl)c4)c3)C2)c1 (centres undefined) | -26.6% | -31.6% | / | /
CCN1CCC2(Cc3ccccc3CN(C(=O)Cc3ccc(OC)cc3)C2)C1 (centres undefined) | -1.2% | -9.8% | / | /
CN(Cc1ccc(F)cc1)C(=O)Cc1ccccn1 | 1.1%[138 µM] | -4.2%[172 µM] | i | 10.4%[70.6 µM]
Cc1nn(-c2ccc(C(F)(F)F)cc2)c(C)c1[C@@H]1C=C[C@@H](NS(=O)(=O)c2cccs2)C1 | ? | ? | i | -18.3%
CCN1CCN(C(=O)c2cc(-c3ccc(F)cc3)c3nncn3n2)CC1 | -18.7% | -10.1% | / | /
Cc1ccc(C2c3cc(OCc4nc(C(=O)NCC5CC5)co4)ccc3CCN2C(=O)C2CC2)cc1 (centres undefined) | 28.2µM* | 35.5µM* | i | -23.1%
CC(C)CN1C(=O)C(C)(C)[S+](=O)([O-])[C@H]2CN(c3ccc(Oc4ccccc4)cc3)C[C@@H]21 | ? | ? | i | 1.8%
CNC(=O)CCn1ncc2cc(OCc3ccccc3-c3ccc(F)cc3C)ccc21 | 50.1µM* | ? | i | -22.0%[70.6 µM]
CC(C)CNC(=O)c1coc(COc2ccc3c(c2)C(c2ccccc2)N(C(=O)C(C)C)CC3)n1 (centres undefined) | 39.8µM* | ? | i | -15.8%
CC(C)c1noc(C2Cc3ccccc3N2C(=O)Nc2ccc3c(c2)OCCO3)n1 (centres undefined) | ? | ? | 15.8µM* | -13.5%
Cc1nn2c(c1-c1cccnc1N1CCOCC1)N(C(=O)c1cc3ccccc3n1C)CCC2 | ? | -11.1% | i | 5.1%
SMILES | 3T3 cytotox | HEK293 tox | FLuc inh | NPR1 antag
COc1cccc(-c2cc3c(=O)n(CCNC(=O)Cc4ccsc4)ccn3n2)c1 | -24.7% | ? | 28.2µM* | -2.7%
CCOc1cc(C(=O)N2CCC(Cc3nc(-c4ccccc4)no3)CC2)cc(OCC)c1OCC | ? | ? | i | 3.6%
O=C(Nc1ccc(Cl)cc1Cl)c1cnn2ncccc12 | -23.0%[138 µM] | ? | i | 3.4%[70.6 µM]
c1ccc(CN(C2CCOCC2)C2CN(Cc3cncs3)C2)cc1 | -15.3% | -5.7% | / | /
COC(=O)CNC(=O)c1nc2cccnc2n(CC(C)C)c1=O | -25.4%[138 µM] | -0.3%[172 µM] | / | /
Cc1ccc(Nc2ccnc(N3CCCC3C(=O)NC3CC3)n2)cc1 (centres undefined) | -18.6% | ? | / | /
CN(Cc1ccccc1C(F)(F)F)C(=O)Cc1cccc(Cl)c1 | ? | 79.4µM* | i | 0.0%[70.6 µM]
